# Measurements from PubChem BioAssay (NCI).
# Compounds without any hit were thinned out: in the full panel of roughly 83,000, 20% have a hit.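 Activity criterion: percent growth below 10, measured after cells in 96-well plates were exposed to a single compound concentration for 48 hours.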 Unmarked numbers belong to inactive results. Calls of active or inactive are those of the source.
# Tests used:
# Experiment in all cases: NCI-60 one-dose screen, 48 h (100 = growth as untreated, 0 = no growth, -100 = all killed)
# Details in all cases: 10 µM unless noted
# NCI-H23 lung = system: NCI-H23 lung
# NCI-H322M lung = system: NCI-H322M lung
# HOP-62 NSCLC = system: HOP-62 NSCLC
# NCI-H460 lung = system: NCI-H460 lung
# HOP-92 NSCLC = system: HOP-92 NSCLC
# NCI-H522 lung = system: NCI-H522 lung
# 786-0 renal = system: 786-0 renal
# COLO 205 colon = system: COLO 205 colon
# DU-145 prostate = system: DU-145 prostate
# K-562 leukemia = system: K-562 leukemia
# MALME-3M melanoma = system: MALME-3M melanoma
# MDA-MB-231 breast = system: MDA-MB-231 breast
# RXF 393 renal = system: RXF 393 renal
# SF-268 CNS = system: SF-268 CNS
# SF-295 CNS = system: SF-295 CNS
# SF-539 CNS = system: SF-539 CNS
# UACC-257 melanoma = system: UACC-257 melanoma
# M14 melanoma = system: M14 melanoma
# HCT-15 colon = system: HCT-15 colon
# A549/ATCC NSCLC = system: A549/ATCC NSCLC
Structure (SMILES),growth (NCI-H23 lung),growth (NCI-H322M lung),growth (HOP-62 NSCLC),growth (NCI-H460 lung),growth (HOP-92 NSCLC),growth (NCI-H522 lung),growth (786-0 renal),growth (COLO 205 colon),growth (DU-145 prostate),growth (K-562 leukemia),growth (MALME-3M melanoma),growth (MDA-MB-231 breast),growth (RXF 393 renal),growth (SF-268 CNS),growth (SF-295 CNS),growth (SF-539 CNS),growth (UACC-257 melanoma),growth (M14 melanoma),growth (HCT-15 colon),growth (A549/ATCC NSCLC)
O=C(CCc1nnc2sc(-c3ccc(Cl)cc3Cl)nn12)c1nc2ncccc2[nH]1,-40.7% (active),11.7%,2.87% (active),-66.8% (active),-62.1% (active),-47.9% (active),-31.5% (active),-32.5% (active),-7.95% (active),6.32% (active),-47.6% (active),-43.5% (active),-93.1% (active),36.9%,-56.8% (active),-21% (active),-25.3% (active),-14.2% (active),-40.2% (active),
COc1ccc(/C=C/C(=O)c2ccc(Nc3nc(NCCO)nc(Nc4ccc(Cl)cc4)n3)cc2)cc1,89.6%,93.6%,87.8%,61.7%,86.7%,71.6%,63.9%,,71.4%,62.3%,97.2%,70%,66.3%,65.7%,93.6%,74.9%,100%,67.9%,38.2%,50.2%
Cc1cccc(NC(=O)c2sc3nc4c(cc3c2N)CCCC4)c1C,30.2%,42.4%,26.4%,6.76% (active),49.6%,,34%,-38% (active),19.6%,,45.7%,38.6%,,34.9%,6.95% (active),-12.2% (active),66.3%,4.97% (active),16.2%,26.3%
Cc1ccc(NC2=CC(=O)C(=O)c3ccccc32)c(C)c1,-25.5% (active),57.7%,27.3%,-56.7% (active),123%,,99.4%,85%,-60.8% (active),61.3%,62.5%,49.5%,85.5%,63.2%,34.6%,48.8%,23.1%,-15.5% (active),13.3%,
CCC(C)(C)C(=O)O[C@H]1C[C@@H](C)C=C2C=C[C@H](C)[C@H](CC[C@@H]3CC=CC(=O)O3)[C@H]21,78%,103%,108%,101%,75.3%,,110%,72.7%,82.7%,32.8%,94.1%,96.9%,41.3%,85.7%,97.5%,96.1%,60.4%,61.3%,63.9%,78.7%
OC(c1ccccc1)c1nnc(SCc2ccccc2)n1Cc1ccccc1 (stereo not drawn),98.2%,106%,91.5%,106%,58.8%,,95.4%,102%,108%,84.4%,77.3%,103%,,94.2%,83.4%,101%,103%,88%,88.9%,94.1%
O=C(/C=C/c1ccc(C(F)(F)F)cc1)c1ccc(Nc2nc(NCCO)nc(N3CCOCC3)n2)cc1,39.4%,40.5%,33%,11.7%,64%,,-2.96% (active),,13%,5.46% (active),97%,46.7%,73.9%,36%,81.4%,50.6%,98.9%,37.5%,7.59% (active),13.1%
CNCCNc1nc2ccccc2c2c(=O)c3cccc(C)c3sc12,58.2%,40.9%,25.6%,9.45% (active),44%,,57.3%,,27.8%,-52.5% (active),-11.3% (active),-18% (active),50.8%,53.7%,76%,52.4%,82%,-40.9% (active),-21.3% (active),35.7%
COc1ccc(-c2cc(=O)c3c(OC)c4ccoc4c(/C=C/C=O)c3o2)cc1,40.5%,51.2%,15.5%,64.8%,72.4%,,82.8%,99%,24.8%,12.2%,24.8%,53.6%,48.5%,36.2%,31.7%,14.8%,108%,28.4%,-54.1% (active),90.7%
O=C(N=Nc1c(O)[nH]c2ccccc12)c1oc2ccccc2c1CN1CCN(c2ccccc2)CC1,-0.112% (active),33.2%,7.31% (active),-65.3% (active),-12% (active),,-83.2% (active),12.7%,-34.2% (active),16.5%,-64.6% (active),24.6%,-67.6% (active),10.8%,13%,8.4% (active),20.1%,-8.59% (active),-8.29% (active),-13.5% (active)
Cc1ccc(C)c(-c2csc(Nc3ccc(C)c(C)c3)n2)c1,57%,91.1%,62.3%,38.5%,27.1%,,65.9%,-54.6% (active),,-36.5% (active),-86.3% (active),39.5%,21.8%,75.5%,-79.5% (active),25.1%,-58.6% (active),-81.3% (active),12.4%,43.6%
O=C(O)CCC(=O)c1ccc(C2CCCCCC2)cc1,97.9%,97.5%,98.8%,107%,99.7%,,95.8%,104%,108%,90.2%,91.5%,109%,115%,97.5%,97.4%,97.1%,94.6%,102%,105%,99.6%
COc1ccc(Nc2nc(N/N=C/c3ccc(O)cc3)nc(Nc3ccc([N+](=O)[O-])cc3)n2)cc1,103%,110%,107%,107%,109%,95.3%,105%,111%,,103%,114%,109%,121%,128%,89.2%,110%,99.9%,108%,107%,
CC(=O)c1ccc(NC(=O)Nc2ccc(S(=O)(=O)Nc3ccc(Cl)nn3)cc2)cc1,96.4%,95.8%,95.9%,109%,106%,,108%,,110%,103%,100%,96.7%,117%,99.2%,103%,97.6%,99.4%,111%,107%,103%
O=c1oc2ccc(Br)cc2c(=O)n1-c1ccc(F)cc1F,4.93% (active),7.55% (active),6.8% (active),5.91% (active),-24.4% (active),,4.39% (active),85.5%,18%,9.74% (active),-22.5% (active),14.1%,3.17% (active),12.7%,-11.1% (active),10.7%,-8.2% (active),12%,13.6%,6.77% (active)
O=C(/C=C/c1ccccn1)c1ccc(OCc2nnc(-c3ccc(Cl)cc3)o2)cc1,70%,52.7%,44.6%,42.4%,105%,,-49.9% (active),-40.1% (active),23.8%,-28.1% (active),60.4%,33.4%,-71.7% (active),28.6%,,-4.02% (active),56.5%,31.1%,18.9%,34.1%
O=C1/C(=C\c2ccc[nH]2)c2ccccc2N1c1ccccc1,87.9%,91.7%,106%,95.8%,96%,,98.1%,108%,112%,90.9%,103%,84.4%,105%,101%,104%,94%,110%,109%,82.7%,96%
